Compound activity (PubChem)
Sampled rows, rich in hits. Any-hit rate of the full collection: about 3.9%.
CDK5 p35 inh: inhibitors of human CDK5/p35 kinase | Q00535+Q15078 | Recombinant CDK5/p35, ADP-Glo luminescence, 60 min | inhibition, % at 10 µM | 330,000 compounds, 0.01% hits | AID 488839;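 active = highest replicate inhibition of at least 50% and at least 75% of replicates reaching 50%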;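 note: plate controls were DMSO neutral control for no effect and GW8510 at 10 µM for full effect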
Target sequence (Q00535 whole entry, looked up): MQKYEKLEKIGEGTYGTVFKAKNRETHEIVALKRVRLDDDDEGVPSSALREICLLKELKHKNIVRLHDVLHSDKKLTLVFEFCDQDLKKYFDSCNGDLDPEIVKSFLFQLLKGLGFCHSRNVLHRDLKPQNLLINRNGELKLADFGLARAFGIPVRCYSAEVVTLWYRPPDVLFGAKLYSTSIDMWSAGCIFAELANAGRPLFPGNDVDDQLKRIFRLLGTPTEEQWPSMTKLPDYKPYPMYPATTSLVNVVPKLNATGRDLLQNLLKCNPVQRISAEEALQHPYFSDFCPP
Target sequence (Q15078 whole entry, looked up): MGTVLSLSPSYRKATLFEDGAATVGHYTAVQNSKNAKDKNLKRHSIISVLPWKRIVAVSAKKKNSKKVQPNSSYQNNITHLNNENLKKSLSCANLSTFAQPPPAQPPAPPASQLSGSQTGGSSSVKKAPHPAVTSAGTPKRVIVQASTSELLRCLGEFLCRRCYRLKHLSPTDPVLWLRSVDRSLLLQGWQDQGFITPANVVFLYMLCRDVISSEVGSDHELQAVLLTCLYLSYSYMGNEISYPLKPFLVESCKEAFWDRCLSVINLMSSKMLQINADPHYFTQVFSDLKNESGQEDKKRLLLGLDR
NSD2 HMT inh: NSD2 (human) methyltransferase inhibition; NSD2 peptide methylation, AlphaScreen, 120 min; inhibition, % at 12.5 µM; 310,000 compounds, 0.54% hits; AID 743445; in the data active = inhibition above about 50%
Casp6 inh: caspase-6 (human) enzyme inhibition; P55212; purified caspase-6, Z-VEID-R110 cleavage fluorescence; inhibition, % at 12.5 µM; 350,000 compounds, 0.53% hits; AID 686996;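 active = mean inhibition across replicates at least about 35%, with every replicate also reaching that limit, limit read from the data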;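 note: 0% = median of neutral control wells and 100% = no fluorescence left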
ALR H2O2 inh: blocks human ALR sulfhydryl oxidase activity | P55789 | purified ALR, DTT oxidation, H2O2 HRP-luminol luminescence | inhibition, % (test concentration not listed) | 290,000 compounds, 3.8% hits;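 active = mean replicate inhibition above about 79%, with every replicate also reaching it, limit read from the data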
Glyco luc inh: N-linked glycosylation inhibition; D54 ERlucT glycosylation luciferase reporter, 24 h; percent of 100 nM tunicamycin response; reporter increase, % at 12.5 µM; AID 588692; 360,000 compounds, 0.23% hits;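 active = mean luciferase reporter signal, scaled so untreated is 0 and the glycosylation-blocking control 100, at or above a set limit in every replicate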;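 note: luciferase carries N-glycosylation sites so blocking glycosylation raises the light; 0% = median of neutral control wells and 100% = median of 100 nM tunicamycin wells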
Mot1-301 SUMO: blocks SUMOylation pathway, rescuing yeast Mot1-301 growth; S. cerevisiae Mot1-301 growth rescue, ATP luminescence, 38.5C; percent above DMSO median, 100 means doubled; growth rescue, % at 18.8 µM; 320,000 compounds, 1% hits; AID 2716;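 active = every valid replicate shows activation above 250% relative to neutral control wells; inactive = the rest, any valid replicate at or below 250%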;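 note: OY570 slx delta 5 strain wells were the positive control but not used for scaling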
Alpha artifact: interferes with AlphaScreen signal, flagging NSD2 false positives; shares compounds with NSD2 HMT inh; AlphaScreen artifact counterscreen, preloaded methylated H4 peptide; AC35, µM (highest dose often 10 µM), for the others: top-dose activity change, negative = signal loss; 1,500 compounds, 9.4% hits; AID 1053174; call rule not given here
* = called active by the depositor; i = inactive; · = not tested or not shown; + = active, no number; ! = not active in a repeat.

SMILES | CDK5 p35 inh | NSD2 HMT inh | Casp6 inh | ALR H2O2 inh | Glyco luc inh | Mot1-301 SUMO | Alpha artifact
COc1cnc(-c2ccccn2)nc1Oc1cccc(C(F)(F)F)c1 | -3 | 55* | 0 | -7 | 2 | -16 | -9%
COc1ccc2nc(C)cc(N/N=C/c3ccccc3)c2c1 | 0 | 0 | · | -1 | -21 | -4 | ·
Cc1noc(C)c1S(=O)(=O)NCCCN1CCN(Cc2ccccc2)CC1 | · | · | · | 10 | · | 50 | ·
N#Cc1ccc(OCC(=O)NCCCn2ccnc2)cc1 | 0 | 63* | -44 | -3 | 3 | -4 | 2%
Cc1[nH][nH]c(=O)c1C(c1ccc(-c2cccc(C(=O)O)c2)o1)c1c(C)[nH][nH]c1=O | 3 | + | 42* | 36 | 4 | -3 | -2%
CSC1=NSC2=NC(=O)/C(=C/c3coc4ccccc4c3=O)C(=N)N12 | 2 | 75* | 16 | 98* | -1 | 20 | 0%
C=CCn1cccc(C(=O)Nc2ccc(Cl)cc2)c1=O | 2 | -6 | 2 | -4 | -4 | 5 | ·
O=C1c2cc(O)c(O)cc2OC(c2ccc(O)c(O)c2)C1O (configuration not stated) | 0 | 68* | 55* | · | 3 | · | -11%
CCCCCCCCn1cnc2c(N)c(C)c(C)cc21 | 0 | 76* | 8 | 48 | 3 | 25 | -5%
COc1ccc(NS(=O)(=O)c2cc(OC)ccc2OC)cc1 | 0 | 50 | 9 | -13 | 0 | -11 | ·
O=C(C[C@H]1C[C@@H]2c3cc(NC(=O)C4CCC4)ccc3O[C@@H]2[C@H](CO)O1)NCc1ccc(-c2ccccc2)cc1 | · | · | -2 | · | · | · | ·
COc1cc2c(C#N)c(N3CCCC3)nc(N)c2c(N)n1 | 0 | 68* | 96*! | 58 | 1 | -15 | -2%
O=C(Cc1ccccc1)N1CC(=O)N2[C@H](C1)[C@@H](c1ccc(-c3ccc(F)cc3)cc1)[C@@H]2CO | · | · | 1 | · | · | · | ·
CCn1c(CNC(=O)Cc2ccc(OC)cc2)nnc1SCC(=O)c1ccccc1 | -6 | 0 | 0 | · | -1 | · | ·
CN1C(=O)C(O)(CC(=O)/C=C/c2ccco2)c2ccccc21 (configuration not stated) | -1 | 1 | 1 | 3 | 0 | 5 | ·
O=C(CCN1CCN(c2ccccc2)CC1)NNC(=O)Cc1ccc(Br)cc1 | -3 | 1 | -1 | · | 0 | · | ·
C[C@H]1CN([C@@H](C)CO)C(=O)c2cc(NC(=O)CCC(F)(F)F)ccc2O[C@H]1CN(C)S(=O)(=O)c1ccc(Cl)cc1 | · | · | 4 | · | · | · | ·
C[C@H]1CN([C@@H](C)CO)S(=O)(=O)c2ccc(-c3ccncc3)cc2O[C@H]1CN(C)Cc1cccnc1 | · | · | -1 | · | · | · | ·
N#C[C@@H]1[C@@H](c2ccc(C3=CCCC3)cc2)[C@@H](CO)N1C(=O)NC1CCCC1 | · | · | 0 | · | · | · | ·
CCN1CC2CCCC3(C1)C(=O)NC1(CCCCC1)N=C23 (configuration not stated) | 0 | 56* | · | -7 | -1 | 4 | -4%
CC(=O)c1cccc(NC(=O)c2csc(-n3nc(C)cc3C(F)(F)F)n2)c1 | -11 | 125* | · | · | 1 | 247 | 1%
CC(C)CC(=O)N1CCC(O)(CS(=O)(=O)Cc2ccccc2Cl)CC1 | -1 | 103* | · | -4 | 3 | 3 | 0%
CCCNC(=O)C[C@H]1C[C@H]2c3cc(NC(=O)COC)ccc3O[C@H]2[C@@H](CO)O1 | · | · | 3 | · | · | · | ·
CN1C(=O)c2cc(NC(=O)c3ccc(F)c(F)c3)ccc2OC[C@@H]2O[C@H](CC(=O)N[C@@H]3CCN(Cc4ccccc4)C3)CC[C@@H]21 | · | · | -5 | · | · | · | ·
C[n+]1ccc(/C=C/c2ccccc2O)c2ccccc21 | 2 | 50* | -9 | 44 | 0 | -11 | -6%
SMILES | CDK5 p35 inh | NSD2 HMT inh | Casp6 inh | ALR H2O2 inh | Glyco luc inh | Mot1-301 SUMO | Alpha artifact
O=C(Cn1cc(C(F)(F)F)ccc1=O)N1CCCc2ccccc21 | 0 | 1 | -1 | 7 | 0 | 6 | ·
N#C[C@H]1[C@@H](c2ccc(C#Cc3cccc(F)c3)cc2)[C@H](CO)N1C(=O)C1CCC1 | · | · | -2 | · | · | · | ·
CCN(CC)CCCNc1nc(CN2CCOCC2)nc2sc3c(c12)CCC3 | -4 | 54* | -11 | -2 | 0 | 3 | 3%
CC1=C(C#N)c2nc(N)c(C#N)c(C)c2/C1=C\c1ccc(-c2ccccc2C(=O)O)o1 | 0 | 82* | 54* | · | 1 | · | -12%
O=C(CN1C(=O)S/C(=C/C=C/c2ccccc2)C1=O)Nc1ccc(C(=O)O)cc1 | 1 | 11 | 28 | 6 | -1 | -18 | ·
Cc1cccc(C)c1NC(=O)CN(C)C(=O)CCc1nc2sc3c(c2c(=O)[nH]1)CCCC3 | 1 | 3 | 12 | -5 | 2 | -15 | ·
COc1cc(/C=C/[N+](=O)[O-])ccc1OCc1cccc(C(=O)O)c1 | · | 82* | · | · | · | · | -18%
Cc1ccc(-c2ccc3c(c2)O[C@@H](CN(C)C(=O)Nc2ccc(F)cc2)[C@@H](C)CN([C@H](C)CO)S3(=O)=O)cc1 | · | · | 0 | · | · | · | ·
Cc1[nH]n(-c2ccccc2)c(=O)c1C(c1cccc([N+](=O)[O-])c1)c1c(C)[nH]n(-c2ccccc2)c1=O | 0 | 24 | 10 | -1 | 2 | -7 | ·
Cn1c(SCC(=O)NCc2ccc3c(c2)OCO3)nc2c(c1=O)SCC2 | 0 | 1 | -1 | 47 | -1 | 1 | ·
COC(=O)c1c(SCC(=O)Nc2ccc(C)c(C)c2)nc(=O)[nH]c1C | 1 | 116* | -1 | 3 | 3 | -3 | -3%
Nc1nnc2c(n1)CCCC2 | 0 | 58* | · | -34 | -9 | 1 | 7%
CC(=O)N(/N=C1\Sc2ccccc2C1=O)c1ccccc1C | -3 | 56* | · | · | -3 | -10 | -10%
COc1ccc(CNC(=O)c2nnn(-c3cccc(C(F)(F)F)c3)c2N)cc1 | 0 | 51* | 14 | 6 | 5 | -19 | 2%
COc1ccc(NC2CCCN(C(=O)CSc3ccccc3)C2)cc1OC (configuration not stated) | -1 | 12 | 5 | -16 | 3 | 1 | ·
COc1ccc(C(=O)c2nccc3cc(OC)c(OC)cc23)cc1OC | 1 | 90* | · | -25 | 3 | -5 | -1%
Cc1[nH][nH]c(=O)c1C(c1ccc(-c2ccccc2C(=O)O)o1)c1c(C)[nH][nH]c1=O | 0 | 78* | · | -19 | 6 | 6 | -1%
CCOC(=O)C1=C(C)N(C)C(=S)NC1c1ccccc1Cl (configuration not stated) | 0 | 96* | · | 1 | -1 | · | 1%
O=C(CSc1ccc(-c2cccnc2)nn1)N1CCCC1 | 0 | 52* | 1 | -2 | 3 | -6 | 2%
CCOC(=O)c1cc(-c2ccc(F)cc2)nc2c1c(=O)[nH]c(=O)n2Cc1ccccc1 | 0 | 86* | 1 | -3 | -2 | 0 | 3%
